Assay [1] can be described thus: CCTE_Mundy_HCI_Cortical_Synap_Neur_Matur_SynapseCount: CCTE's Synaptogenesis and Neurite Maturation Assay in rat cortical cells for Synapse Count, Mundy Lab (AID 2284218). In short, it runs like this:
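Synapse count per neuron is measured in rat cortical neurons exposed to chemicals between DIV 7 and DIV 12, with glial growth arrested by AraC at DIV 5. Synaptophysin and MAP2 staining is imaged automatically; activity is fitted relative to DMSO.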

Assay [2] is described as follows: CCTE_Mundy_HCI_Cortical_Synap_Neur_Matur_NeuriteCount: CCTE's Synaptogenesis and Neurite Maturation Assay in rat cortical cells for Neurite Count, Mundy Lab (AID 2284222).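 For outcome: exposure from day 7 to day 12 in vitro with readout at day 12.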 The method in brief:
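Rat primary cortical cells; AraC added at DIV 5, chemicals dosed with media change at DIV 7 through DIV 12. MAP2/synaptophysin/Hoechst immunostaining, high-content imaging of neurite number; fitted relative to DMSO.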

Assay [3] can be described thus: CCTE_Mundy_HCI_Cortical_Synap_Neur_Matur_CellBodySpotCount: CCTE's Synaptogenesis and Neurite Maturation Assay in rat cortical cells for Cell Body Spot Count, Mundy Lab (AID 2284223). The method in brief: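 Rat primary cortical cultures received AraC at DIV 5 to arrest glia, were dosed with chemical at DIV 7 with media change, and were fixed at DIV 12 (288.33 h). Synaptophysin puncta on MAP2-positive cell bodies per neuron were counted by high-content imaging versus DMSO.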

Assay [4] is described as follows: CCTE_Mundy_HCI_hNP1_Pro_ResponderAvgInten: CCTE's Proliferation Assay in human neuroprogenitor cells, Mundy Lab (AID 2284224; active = hit-call score of the fitted dose curve at least 0.9, where 1 is the maximum;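 note: human neural progenitor cells hNP1 derived from WA09 embryonic stem cells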). The method in brief:
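Human neuroprogenitors (hNP1, WA09 lineage) receive test chemical after 40 to 44 hours of attachment. A four-hour BrdU pulse begins twenty hours later, followed by fixation and high content imaging; signal is referenced to DMSO controls.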

A short description of assay [5]: TAMU_PeakParms_SingleDonor1434_Chronotropy: Texas A&M University (TAMU) 1.5-hr Human Induced Pluripotent Stem Cell (iPSC)-derived Cardiomyocytes Calcium (Ca+2) Flux Assay for Cardiotoxicity: Chronotropy (changes in peak frequency) (AID 2284217). Particulars: actives raise or lower the signal. In short, it runs like this:
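iPSC-derived cardiomyocytes (single donor 1434) dosed at 0.2, 1, 10 and 100 uM in 0.5% DMSO for 1.5 h at 37C; Ca2+ dye fluorescence gave average beat frequency. Zero-beat points removed; bidirectional fit versus DMSO, POD as EC05.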

Assay [6] can be described thus: BSK_BT_PBMCCytotoxicity: PBMC Cytotoxicity Assessment in the BioMAP Diversity Plus: BT Assay (AID 2284225).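 Note: PBMC viability measured by Alamar Blue dye reduction fluorescence.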 Particulars: primary human B cells with PBMC. In short, it runs like this:
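75,000 cells/well; cpd 1 h → SEB + TSST-1 (20 ng/mL final each) → 90 h → Alamar Blue 6 h → fluor. 546/580 nm. DMSO = neg. control/baseline.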

Read-out in assay [7]: Secreted IgG (sIgG), gene 3500
Description: BSK_BT_sIgG: BioMAP Diversity Plus: BT Assay for Secreted IgG (sIgG) Biomarker Activity (AID 2284226). Particulars: primary human B cells with PBMC. The method in brief:
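Secreted IgG from a human primary B cell–PBMC co-culture was measured by ELISA 24 hours after dosing, with DMSO defining baseline activity.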

Assay [8] can be described thus: BSK_BT_Bcell_Proliferation: Viability Assessment in the BioMAP Diversity Plus: BT Assay for B cell Proliferation (AID 2284227). Particulars: primary human B cells with PBMC. In short, it runs like this:
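Human B cells co-cultured with PBMC were dosed with test chemicals and relative cell number was quantified by SRB staining at 72 h. Cells were fixed in 10% TCA, stained with 0.1% SRB and read at 560 nm. Activity was fitted in the positive direction against DMSO.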

Inconclusive results are not listed. The source holds several records for some structures; these can differ, active in one and inactive in another. Calls of active or inactive are those of the source. Rule for the calls, unless noted: active = hit-call score of the fitted dose curve at least 0.9, where 1 is the maximum; inactive = score below 0.9.

In the case of `CCC(C)(C)C(=O)OC1=C(c2ccc(Cl)cc2Cl)C(=O)OC12CCCCC2`, the result in assay [1], in assay [2], in assay [3] and in assay [4] was inactive.
For orientation: AC50 means the midpoint of the concentration-response curve, whichever way the signal moves. With `CCOCN(C(=O)CCl)c1c(C)cccc1CC`, in assay [5], the AC50 is 4730 nM (active).
With `CC[C@H](C)[C@H]1O[C@]2(C=C[C@@H]1C)C[C@@H]1C[C@@H](C/C=C(\C)[C@@H](O[C@H]3C[C@H](OC)[C@@H](O[C@H]4C[C@H](OC)[C@@H](O)[C@H](C)O4)[C@H](C)O3)[C@@H](C)/C=C/C=C3\CO[C@@H]4[C@H](O)C(C)=C[C@@H](C(=O)O1)[C@]34O)O2` (tested in a mixture with another compound), the AC50 in assay [1] was 1410 nM (active); in assay [2], 1590 nM (active); in assay [3], 1750 nM (active); in assay [4] it was 1450 nM (active).
As to `CN1CSC(=S)N(C)C1`, the outcome in assay [5] was inactive.
Take `O=C(O)C(F)(F)C(F)(F)C(F)(F)C(F)(F)C(F)(F)C(F)(F)C(F)(F)F`: the compound was called inactive in assay [1], in assay [2], in assay [3], in assay [4], in assay [6] and in assay [7]. The outcome in assay [8] was inactive. Further, the AC50 was 30000 nM (active) in assay [6] and 24000 nM (active) in assay [8].
On to `CC(C)N(C(=O)COc1nnc(C(F)(F)F)s1)c1ccc(F)cc1`, for which the compound was classed as inactive in assay [1], in assay [2], in assay [3] and in assay [4].
On to `COP(=S)(OC)Oc1ccc([N+](=O)[O-])cc1`, for which the compound was classed as inactive in assay [1], in assay [2] and in assay [3].

The values are drawn from PubChem BioAssay (EPA / NIEHS).
